Drawing on PubChem BioAssay (NCATS), this text covers Potency, max response and outcome for seven molecules.

Where “and” joins values, the source holds several entries; their conditions need not be identical. Equal values may be shown once. Records with an inconclusive call do not appear. Unmarked numbers belong to inactive results. Calls of active or inactive are those of the source. Calls follow the shape of the dose curve; as a rule, active = well fitted curve in the direction sought with a large enough effect; inconclusive = small, poorly fitted or top-dose-only effect, or another doubt; inactive = no such curve, though single readings can be large; an effect the other way counts as inactive or inconclusive.

One test concerns TAB109. Nature of the test: qHTS profiling for inhibitors of Plasmodium falciparum proliferation (AID 504749). Also: nearly all actives have a fitted effect of over 60% in size. The conditions noted are these: P. falciparum in erythrocytes, SYBR Green DNA, 72 h; series mostly up to 28.7 µM. Put shortly: (§1)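 Each compound contacts P. falciparum-infected red blood cells for 72 h at 37 C; lysis buffer (Tris, EDTA, saponin, Triton X, SYBR Green I) is added and fluorescence measured next morning; values normalized to controls.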
For orientation: Quantitative high-throughput screening tests each substance at several concentrations.

The next test has as its system TAB113. The test is described as above. The conditions noted are these: P. falciparum in erythrocytes, SYBR Green DNA, 72 h; series mostly up to 28.7 µM. In short, it runs like this: as §1
For the next test, the system named is TAB165. The description is as above. The conditions noted are these: P. falciparum in erythrocytes, SYBR Green DNA, 72 h; series mostly up to 28.7 µM. In short, it runs like this: as §1
The next test relates to CRL-7250. The test is described as follows: Cytotoxic Profiling of Annotated Libraries Using Quantitative High-Throughput Screening (AID 1296008). Also: nearly all actives have a fitted effect of over 60% in size. As to max response: % is scaled to controls: 0 for no effect and ±100 for the full control effect. The conditions noted are these: Five cell lines viability, CellTiter-Glo ATP luminescence, 48-72 h; max response: hits give low values. In short, it runs like this: (§2)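 Cells exposed to compounds for 48 or 72 hr at 37 degrees Celsius. Viability read as ATP-coupled luminescence with CellTiter-Glo after 10 min at room temperature.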
On the technique in general: ATP-based viability assays read luminescence as a measure of living cells.

The test system of test [1] is HaCat. Described as above. The conditions noted are these: Five cell lines viability, CellTiter-Glo ATP luminescence, 48-72 h; max response: hits give low values. In short, it runs like this:
as §2

Test [2] concerns NIH3T3. The description is as above. The note with it: Five cell lines viability, CellTiter-Glo ATP luminescence, 48-72 h; max response: hits give low values. In short, it runs like this:
as §2

Test [3] concerns HACAT. The test is described as follows: qHTS assay to identify novel small-molecules to repurpose for Merkel cell carcinoma treatment (AID 1296009). Also: nearly all actives have a fitted effect of over 60% in size. The conditions noted are these: MCC and control cell lines, CellTiter-Glo viability, 72 h; at 44.8 µM (top of the series) unless noted. In short, it runs like this: (§3)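 Dose-response viability screen; 72 hr exposure at 37 degree celsius; CellTiter-Glo added, 10 min room temperature, luminescence read; RLUs scaled between no-cell and DMSO wells.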

The subject of another test is MCC-13. The test is described as above. The note with it: MCC and control cell lines, CellTiter-Glo viability, 72 h; series mostly up to 46 µM. Put shortly: as §3
In a further test the test system is MCC-26. The description is as above. The note with it: MCC and control cell lines, CellTiter-Glo viability, 72 h; series mostly up to 46 µM. Put shortly:
as §3

In another test the test system is MKL-1. The description is as above. The conditions noted are these: MCC and control cell lines, CellTiter-Glo viability, 72 h; series mostly up to 46 µM. In short, it runs like this: as §3
Another test concerns MKL-2. The test is described as above. The note with it: MCC and control cell lines, CellTiter-Glo viability, 72 h; series mostly up to 46 µM. In short, it runs like this:
as §3

The test system of test [4] is NIH3T3. The description is as above. The conditions noted are these: MCC and control cell lines, CellTiter-Glo viability, 72 h; at 44.8 µM (top of the series). In short, it runs like this:
as §3

The next test has as its system WaGa. Described as above. The conditions noted are these: MCC and control cell lines, CellTiter-Glo viability, 72 h; series mostly up to 46 µM. Put shortly:
as §3

The test system of the next test is C33A. The test is described as follows: Primary qHTS to identify gynecologic anti-cancer compounds using libraries of approved drugs and bioactive compounds (AID 1345084). Also: nearly all actives have a fitted effect of over 55% in size. The conditions noted are these: Gynecologic cancer cell panel viability, ATPlite luminescence, 48 h; series mostly up to 57.5 µM. Put shortly: (§4)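 48 h compound exposure at 37 C, 5% CO2; five-point qHTS. ATPlite luminescence readout of cell ATP.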

A further test concerns CAOV3. The description is as above. The conditions noted are these: Gynecologic cancer cell panel viability, ATPlite luminescence, 48 h; series mostly up to 57.5 µM. In short, it runs like this:
as §4

A further test deals with KB-3-1. The test is described as follows: Cytotoxic Profiling of Annotated Libraries Using Quantitative High-Throughput Screening (AID 1296008). Also: nearly all actives have a fitted effect of over 60% in size. As to max response: % is scaled to controls: 0 for no effect and ±100 for the full control effect. The note with it: Five cell lines viability, CellTiter-Glo ATP luminescence, 48-72 h; max response: hits give low values. Put shortly:
as §2

The subject of a further test is UISO. Nature of the test: qHTS assay to identify novel small-molecules to repurpose for Merkel cell carcinoma treatment (AID 1296009). Also: nearly all actives have a fitted effect of over 60% in size. The note with it: MCC and control cell lines, CellTiter-Glo viability, 72 h; series mostly up to 46 µM. In short, it runs like this: as §3
The next test concerns W2. The test is described as follows: qHTS profiling for inhibitors of Plasmodium falciparum proliferation (AID 504749). Also: nearly all actives have a fitted effect of over 60% in size. The conditions noted are these: P. falciparum in erythrocytes, SYBR Green DNA, 72 h; series mostly up to 28.7 µM. In short, it runs like this: as §1
Another test concerns HEK293. The test is described as follows: Cytotoxic Profiling of Annotated Libraries Using Quantitative High-Throughput Screening (AID 1296008). Also: nearly all actives have a fitted effect of over 60% in size. As to max response: % is scaled to controls: 0 for no effect and ±100 for the full control effect. The note with it: Five cell lines viability, CellTiter-Glo ATP luminescence, 48-72 h; max response: hits give low values. Put shortly:
as §2
Potency is read from the fitted curve at half-maximal effect.

For the molecule `CC(C)=CCOc1ccc(/C=C/C(=O)c2ccc(OCC=C(C)C)cc2OCC(=O)O)cc1`, the Potency result in the test with TAB109, in the test with TAB113, with TAB165, in the test on MCC-13, in the test with MCC-26 and in the test with MKL-1 was “inactive” throughout. Also, the Potency entry in the test with MKL-2, with WaGa, in the test on C33A and in the test on CAOV3 was “inactive” in each case. In addition, in the test on CRL-7250, the max response was -15.2%. Besides, the molecule was classed as inactive in the test with HaCat [1], with NIH3T3 [2], in the test with HACAT [3] and in the test on NIH3T3 [4].

Consider `CCCCC(CC)CN1CN(CC(CC)CCCC)CC(C)(N)C1` (stereo unspecified), for which the max response with CRL-7250 is -21.5%; in the test on HaCat [1] it was -10.2%; with KB-3-1, -12.3%; in the test with NIH3T3 [2], -12.8%. Besides, the Potency entry in the test with MCC-13, in the test with MCC-26, in the test with MKL-1, with WaGa, with C33A and with CAOV3 was “inactive” throughout.

On to `CC(C)(C)NC[C@H](O)COc1cccc2c1CCCC2=O`, for which the Potency result in the test on TAB109, in the test with TAB113, in the test on TAB165, in the test on MCC-13, in the test on MCC-26 and in the test with MKL-1 was “inactive” each time. Further, the Potency entry in the test on MKL-2, with UISO, in the test on WaGa, in the test on C33A and in the test with CAOV3 was “inactive” each time. Moreover, the max response was -0.218% with CRL-7250, -26.5% with HaCat [1] and -0.923% in the test with NIH3T3 [2].

For the molecule `CC(C)(C)CC(C)(C)c1ccc(O)c(-n2nc3ccccc3n2)c1`, the Potency with TAB113 is 10 µM (active); in the test with TAB165 it was 12.6 µM (active); in the test on W2 it was 6.01 µM (active). For the same molecule, the max response in the test with HEK293 is -0.0454%; in the test on KB-3-1 it was 2.75%; in the test on NIH3T3 [2], 3.67%. Also, the result in the test on HaCat [1] and in the test on HACAT [3] was inactive. The Potency result with MCC-13, in the test on MCC-26, in the test with MKL-1, in the test with MKL-2, with UISO and in the test on WaGa was “inactive” in each case. Moreover, the Potency result in the test with C33A and with CAOV3 was “inactive” in each case.

For the molecule `O=C(CCCN1CC=C(n2c(=O)[nH]c3ccccc32)CC1)c1ccc(F)cc1`, the max response in the test with CRL-7250 was -30.7%; in the test with HaCat [1], -9.03% and -18.9%; with KB-3-1, 3.95% and 1.87%; in the test on NIH3T3 [2] it was -10.6%. Besides, the Potency result in the test with MCC-26, in the test with MKL-1, with MKL-2 and with C33A was “inactive” each time. The Potency in the test with UISO is 26.6 µM (active).

`CN1CCN(c2c(F)cc3c(=O)c(C(=O)O)cn4c3c2SCC4)CC1`: the Potency result in the test with TAB113, in the test with MCC-13, in the test with MCC-26, in the test on MKL-1, with MKL-2 and with UISO was “inactive” each time. Further, the Potency result with WaGa, with C33A and in the test with CAOV3 was “inactive” each time. Further, the max response was -2.29% in the test with CRL-7250 and -3.6% with NIH3T3 [2]. The molecule was called inactive with HaCat [1] and in the test with HACAT [3].

For the molecule `CCN1/C(=C/C=C/c2sc3ccccc3[n+]2CC)Sc2ccccc21`, the Potency in the test on TAB109 was 0.141 µM (active); with TAB113 it was 0.141 µM (active); with TAB165 it was 0.141 µM (active); with W2, 0.0953 µM (active); in the test on CRL-7250 it was 0.13 µM (active); in the test on HaCat [1], 2.91 µM (active). For the same molecule, the Potency is 1.84 µM (active) in the test on NIH3T3 [2]; 3.26 µM (active) in the test on MCC-13; 5.8 µM (active) in the test on MCC-26; 0.366 µM (active) in the test with MKL-1; 0.058 µM (active) in the test on MKL-2; 0.366 µM (active) with UISO. Besides, the Potency was 0.82 µM (active) in the test on WaGa and 2.51 µM (active) with C33A.
